# Reference: PubChem BioAssay (NCATS)
# Results filed as inconclusive are left out. Calls of active or inactive are those of the source. Calls follow the shape of the dose curve; as a rule, active = well fitted cell-killing curve with a large enough effect; inconclusive = small, poorly fitted or top-dose-only effect, or effect the other way; inactive = flat fitted curve, though single readings scatter.
# Tested on: OV90
# Test: Primary qHTS to identify gynecologic anti-cancer compounds using libraries of approved drugs and bioactive compounds (AID 1345084); also: nearly all actives have a fitted effect of over 55% in size
# Conditions: Gynecologic cancer cell panel viability, ATPlite luminescence, 48 h; series mostly up to 57.5 µM; activity change, negative = cytotoxicity: at the top concentration
# Summary of the method: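 48 h compound exposure at 37 C, 5% CO2; five-point qHTS. ATPlite luminescence readout of cell ATP.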
# % is scaled to controls: 0 for no effect and ±100 for the full control effect.
row,Structure (SMILES),"activity change, negative = cytotoxicity"
1,CC1CCC2(C(=O)O)CCC3(C)C(=CCC4C5(C)C[C@@H](O)[C@@H](O)C(C)(CO)C5CCC43C)C2C1(C)O (some centres undefined),17.7% [at 25.3 µM] (inactive)
2,C=C1CCC2[C@@](C)(C(=O)O)CCC[C@@]2(C)[C@@H]1CCc1ccoc1 (some centres undefined),5.58% [at 38.5 µM] (inactive)
3,OCC1OC(Oc2cc(O)cc(/C=C/c3ccc(OC4OC(CO)C(O)C(O)C4O)cc3O)c2)C(O)C(O)C1O (centres undefined),-16.5% [at 25.3 µM] (inactive)
4,C/C=C(/C)C(=O)OC1C2OC2C2(CO2)C2C3OC(=O)C(C)C3CCC12C (centres undefined),3.96% [at 38.5 µM] (inactive)
5,COc1cc(/C=C/C(=O)O[C@@H]2O[C@H](CO)[C@@H](O)[C@H](O)[C@H]2O)ccc1O,0.587% [at 38.5 µM] (inactive)
6,C[C@]1(O)CC[C@@H]2C(C(=O)O)=CO[C@@H](O[C@@H]3O[C@H](COC(=O)/C=C/c4ccc(O)c(O)c4)[C@@H](O)[C@H](O)[C@H]3O)[C@@H]21,-3.84% [at 25.3 µM] (inactive)
7,C=C[C@H]1[C@H](O[C@@H]2O[C@H](CO)[C@@H](O)[C@H](O)[C@H]2O)OC=C2C(=O)N3Cc4c([nH]c5ccccc5c4=O)[C@@H]3C[C@H]21,10.1% [at 25.3 µM] (inactive)
8,COc1cc(O)c2c(c1Cl)CC(C)OC2=O (centres undefined),5.81% (inactive)
9,Cc1ncc(Cl)cc1NCc1ccc(C(=O)NC(CC2CCCC2)C(=O)NC2CC2)s1 (centres undefined),12.4% (inactive)
10,COC(=O)C1=CO[C@@H](O[C@@H]2O[C@H](CO)[C@@H](O)[C@H](O)[C@H]2O)[C@@H]2[C@@H](C)[C@@H](O)C(O)[C@H]12 (some centres undefined),24.9% [at 25.3 µM] (inactive)
11,Cc1occc1C(=O)n1ccnc1,6.59% (inactive)
12,COc1cccc(CNc2ccc(S(=O)(=O)Nc3nc4ccccc4s3)cc2)c1O,1.84% (inactive)
13,CC1(C)CC[C@]2(C(=O)O[C@@H]3O[C@H](CO[C@@H]4O[C@H](CO[C@@H]5O[C@H](CO)[C@H](O)[C@H](O)[C@H]5O)[C@@H](O)[C@H](O)[C@H]4O)[C@@H](O)[C@H](O[C@@H]4O[C@H](CO)[C@@H](O)[C@H](O)[C@H]4O)[C@H]3O)[C@H](O)C[C@]3(C)C(=CCC4[C@@]5(C)CC[C@H](O[C@@H]6OC[C@@H](O)[C@H](O)[C@H]6O)[C@@](C)(C(=O)O)C5CC[C@]43C)[C@@H]2C1 (some centres undefined),12% [at 6.55 µM] (inactive)
14,COc1c(O[C@@H]2O[C@H](CO)[C@@H](O)[C@H](O)[C@H]2O)c(CCC(=O)O)cc2ccoc12,0.166% [at 38.5 µM] (inactive)
15,CCOC(=O)CSc1nc2c(sc3ccccc32)c(=O)n1CCCN1CCCC1,-5.5% (inactive)
16,O=C(O)/C=C/c1ccc(O[C@@H]2O[C@H](CO)[C@@H](O)[C@H](O)[C@H]2O)cc1,0.614% [at 38.5 µM] (inactive)
17,COCCN1CCC(C(=O)NO)(S(=O)(=O)c2ccc(Oc3ccc(OC(F)(F)F)cc3)cc2)CC1,5.51% (inactive)
18,CCCCOc1nc(N)c2c(n1)N(Cc1cccc(CN3CCCC3)c1)CC(=O)N2,0.55% (inactive)
19,CC(C)C1(O)C=C2C(=O)CC3C(C)(C(=O)O)CCCC3(C)C2CC1 (centres undefined),11.2% [at 38.5 µM] (inactive)
20,O=C(OC[C@H]1O[C@H](O[C@H]2CO[C@H](CO)[C@@H](O)[C@@H]2O)[C@H](O)[C@@H](O)[C@H]1O)c1ccccc1,-0.435% [at 25.3 µM] (inactive)

row,Structure (SMILES),"activity change, negative = cytotoxicity"
1,CC1CCCCCCCc2cc(O)cc(O)c2C(=O)O1 (centres undefined),-11.1% (inactive)
2,COC(=O)C1=CO[C@@H](O[C@@H]2O[C@H](CO)[C@@H](O)[C@H](O)[C@H]2O)[C@H]2[C@@H]1[C@H](O)[C@H](O)[C@]2(C)O,22.6% [at 25.3 µM] (inactive)
3,CC(C)/C=C1/NC(=O)C(C(C)C)n2c1nc1c(O)cccc1c2=O (centres undefined),-5.64% [at 38.5 µM] (inactive)
4,CC1C2=CC(=O)OC2(O)CC2C1C(OC(=O)c1ccccc1)C(OC(=O)c1ccccc1)C1(O)C2(C)CCC(O)C1(C)C(=O)O (centres undefined),8.67% [at 25.3 µM] (inactive)
5,O=C1NC(=O)/C(=C/c2cccc(C(F)(F)F)c2)S1,3.95% (inactive)
6,C/C=C/C=C/C=C/C(=O)OC1C=C2C(O)OC(=O)[C@]2(O)[C@@]2(C)CCCC(C)(C)[C@H]12 (some centres undefined),14.5% [at 25.3 µM] (inactive)
7,COc1cc2c(c(O)c1OC/C=C(\C)CC/C=C(/C)CCC=C(C)C)CN(C(CCC(=O)O)C(=O)O)C2=O (centres undefined),5.72% [at 25.3 µM] (inactive)
8,CCCC(C(=O)O)c1c(C)nc2ccc(Cl)cc2c1-c1ccccc1 (centres undefined),-0.526% (inactive)
9,Cn1cc(-c2c[nH]c3ncnc(N4CCOCC4)c23)cn1,8.47% (inactive)
10,CC1=C2C[C@@]3(C)C(CCC[C@@H]3C)C(O)C2(O)OC1=O (some centres undefined),7.85% (inactive)
11,CCOc1ncc(S(=O)(=O)N2CCN(CC)CC2)cc1-c1nc2c(CC)n(CCOC)nc2c(=O)[nH]1,11.3% (inactive)
12,COc1cc2nc(=NC(=O)c3cccnc3)n3c(c2cc1OC)NCC3,-3.59% (inactive)
13,CC1=CC[C@@]2(C)CC[C@@](O)(C(C)C)[C@@H]2[C@@H](O)C1,-9.25% (inactive)
14,C/C(=C\CCC(C)(C)O)CCO[C@@H]1O[C@H](CO[C@@H]2O[C@@H](C)[C@H](O)[C@@H](O)[C@H]2O)[C@@H](O)[C@H](O)[C@H]1O,-5.03% [at 25.3 µM] (inactive)
15,CC1(C)C=Cc2c(ccc3c2N=C2C(C)(C)[C@@H]4C[C@]56CCCN5C(=O)[C@@]4(C[C@]23O)NC6=O)O1,0.363% [at 25.3 µM] (inactive)
16,C=C1CC23CC1CCC2C12OC(=O)C(C)(C(O)C(O)C1O)C2C3C(=O)O (centres undefined),13.4% [at 38.5 µM] (inactive)
17,C=CC(C)(O)CCC1C(C)(O)CCC2C(C)(C)CCCC21C (centres undefined),0.116% [at 38.5 µM] (inactive)
18,CC1=CC(=O)CC(C)(C)[C@@]1(O)/C=C/C(C)O[C@@H]1O[C@H](CO)[C@@H](O)[C@H](O)[C@H]1O (some centres undefined),-0.377% [at 25.3 µM] (inactive)
19,C=C(CCO)C(=O)OCC1OCC(OC(=O)C(=C)CCO[C@@H]2O[C@H](COC(=O)C(=C)CCO[C@@H]3O[C@H](CO)[C@@H](O)[C@H](O)[C@H]3O)[C@@H](O)[C@H](O)[C@H]2O)C(O)C1O (some centres undefined),-5.98% [at 25.3 µM] (inactive)
